Test results from the supplement of paper PMC12645437, “Orthogonal IMiD-Degron Pairs Induce Selective Protein Degradation in Cells” (ACS Chemical Biology, 2025).
The full ranking holds about 8,300 sequences; the median of “log2 fold change of degron read counts, EGFP-low vs EGFP+ sorted cells (limma voom), compound-induced degradation” is about -1.1, and the highest 2% start at about 3.2. The list comes from a sample in which the highest values are over-represented; it also holds similar and randomly drawn sequences.

T1: CRBN, Q96SW2
T1 chain: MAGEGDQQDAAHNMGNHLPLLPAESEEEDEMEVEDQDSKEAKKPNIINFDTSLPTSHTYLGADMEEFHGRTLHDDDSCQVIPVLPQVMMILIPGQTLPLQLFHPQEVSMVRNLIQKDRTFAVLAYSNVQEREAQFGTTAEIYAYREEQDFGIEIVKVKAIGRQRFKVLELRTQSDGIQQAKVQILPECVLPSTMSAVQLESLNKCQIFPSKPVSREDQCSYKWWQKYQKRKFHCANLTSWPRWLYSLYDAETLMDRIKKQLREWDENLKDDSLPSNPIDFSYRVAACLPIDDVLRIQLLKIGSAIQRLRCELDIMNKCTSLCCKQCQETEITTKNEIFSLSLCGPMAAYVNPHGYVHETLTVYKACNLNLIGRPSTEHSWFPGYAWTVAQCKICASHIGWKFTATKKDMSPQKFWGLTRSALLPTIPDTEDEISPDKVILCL


Molecular target: T1, CRBN, Q96SW2
Test: log2 fold change of degron read counts, EGFP-low vs EGFP+ sorted cells (limma voom), compound-induced degradation; higher = more compound-induced degradation of the degron-EGFP fusion; degrons are variants of IKZF1/3 zinc finger 2; compound dose not given here
Settings: Jurkat, 18 h
Procedure: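 Pooled library of 8380 IKZF3 ZF2 degron mutants (positions 146-167 varied within the IKZF3 130-189 degron; only the varied core is printed, flanks not printed) fused to EGFP with IRES-mCherry, lentivirally expressed in Jurkat cells. mCherry+ cells were treated with one IMiD compound for 18 h (dose not stated) and FACS-sorted into EGFP-low and EGFP+ populations. Degron sequences were counted by NGS, and log2FC (EGFP-low vs EGFP+) was estimated by limma voom over 3 biological replicates.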

[1] = compound: compound 19 (5-tert-butyl-thalidomide)
[2] = compound: compound 22 (5-morpholino-thalidomide)
[3] = compound: compound 33 (diphenyl IMiD analogue)
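Also: pooled lentiviral library of zinc finger degron-EGFP fusions in mCherry-positive Jurkat cells, FACS-sorted after compound exposure, with degron abundance counted by next-generation sequencing.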

Sequence | log2 fold change of degron read counts [1] | log2 fold change of degron read counts [2] | log2 fold change of degron read counts [3] | log2 fold change of degron read counts (compound: thalidomide)
FICNICGADFTQKGNLLRHIKL [46F_47I_49N_50I_52G_53A_54D_55F_67L_, Q9UKT9] | -2.47 | -1.85 | -1.03 | -0.92
FTCDVCGAIFTQKGNLLRHIKL [46F_47T_49D_50V_52G_53A_54I_55F_67L_, Q9UKT9] | -2.2 | -1.5 | -0.885 | -0.951
FACEICGRYFTQKGNLLRHIKL [46F_47A_49E_50I_52G_53R_54Y_55F_67L_, Q9UKT9] | 1.02 | -1.33 | -1.87 | -1.22
FSCPICGAMFTQKGNLLRHIKL [46F_47S_49P_50I_52G_53A_54M_55F_67L_, Q9UKT9] | 1.66 | 1.01 | 1.5 | 0.771
FVCPICGADFTQKGNLLRHIKL [46F_47V_49P_50I_52G_53A_54D_55F_67L_, Q9UKT9] | -1.19 | 1.3 | 1.21 | 1.95
FQCPICGAMFTQKGNLLRHIKL [46F_47Q_49P_50I_52G_53A_54M_55F_67L_, Q9UKT9] | -0.249 | 2.56 | 2.51 | 3.62
FVCPICGAMFTQKGNLLRHIKL [46F_47V_49P_50I_52G_53A_54M_55F_67L_, Q9UKT9] | -0.498 | 1.33 | 1.86 | 1.85
FGCPICGAMFTQKGNLLRHIKL [46F_47G_49P_50I_52G_53A_54M_55F_67L_, Q9UKT9] | 3.33 | 2.19 | 1.89 | 0.606
FHCPICGAMFTQKGNLLRHIKL [46F_47H_49P_50I_52G_53A_54M_55F_67L_, Q9UKT9] | 1.97 | 1.9 | 1.34 | 0.306
FSCPICGADFTQKGNLLRHIKL [46F_47S_49P_50I_52G_53A_54D_55F_67L_, Q9UKT9] | 1.3 | 0.182 | 1.52 | 0.227
FYCPICGAMFTQKGNLLRHIKL [46F_47Y_49P_50I_52G_53A_54M_55F_67L_, Q9UKT9] | 2.65 | 2.73 | 2.02 | 0.0372
FQCPICGADFTQKGNLLRHIKL [46F_47Q_49P_50I_52G_53A_54D_55F_67L_, Q9UKT9] | 0.457 | 1.55 | 2.48 | 3.81
